This is an account of results in PubChem BioAssay.

One assay has as its target Albumin (Bos taurus) (UniProt P02769). Description: compounds binding labelled BSA control protein – biochemical, small-molecule microarray, Alexa647 label, 635/667 nm fluorescence, artefact control for SMM control protein annotation, profiling panel (AID 1118).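 Note: score merges 667 nm emission intensity and signal-to-noise per printed compound spot.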 As to conditions: BSA-A647 binding, fluorescence 635 nm, higher = more signal.
The nature of assay [1]: probe aXIP binding to arrayed compounds – biochemical, NeuroSMM set, 635/667 nm fluorescence, primary screen (AID 1119).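 Note: probe is the protein aXip251-270 applied at 1 µg/mL to compound-printed slides; binding of probe to printed compounds measured as 667 nm fluorescence plus signal to noise.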 As to conditions: small-molecule microarray, higher = more signal, called active from +8 up or from −8 down.
Assay [2] is described as follows: probe aNOTCH3 binding on compound microarray – biochemical, small-molecule microarray, 635/667 nm fluorescence, primary screen (AID 1120).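 Note: probe is a biotin-tagged antibody raised against NOTCH3 rather than NOTCH3 protein; score merges spot fluorescence near 667 nm with spot signal to noise.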 The settings on record: higher = more signal.
Assay [3] in a line: probe aNOTCH2 binding on compound microarray – biochemical, small-molecule microarray, 635/667 nm fluorescence, primary screen (AID 1121).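 Note: score merges feature fluorescence read at 667 nm with its signal to noise.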 As to conditions: higher = more signal.
The target in assay [4] is Carbonic anhydrase 2 (Homo sapiens) (UniProt P00918). The experiment in a line: compounds binding carbonic anhydrase 2 – biochemical, small-molecule microarray, Alexa647-labelled CAII, profiling panel (AID 1122). As to conditions: CAII-A647 binding fluorescence, higher = more signal.
A short description of assay [5]: COS7 lysate on small-molecule microarray, probe aHis, 635 nm (AID 1123).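 Note: z-score combines 667nm fluorescence intensity with signal-to-noise per printed compound spot.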 As to conditions: COS7 cell lysate, fluorescence, higher = more signal.
A short description of assay [6]: probe aLAP1 signal on lysate-treated microarray – cell lysate, small-molecule microarray, COS7 lysate, primary screen (AID 1124).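 Note: lysate comes from COS7 cells expressing LAP1 and is applied at 0.3 µg/mL; score merges spot fluorescence near 667 nm with signal-to-noise over triplicate slides.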 As to conditions: probe aLAP1, fluorescence, higher = more signal.
In the next assay the test system is Sam68 (KHDRBS1). Description: compounds binding KHDRBS1 protein – biochemical, small-molecule microarray, 635 nm fluorescence, primary screen (AID 1125).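 Note: score merges 667 nm channel intensity with signal to noise over triplicate slides.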 As to conditions: higher = more signal.
Assay [7] relates to Chordin-like protein 2 (CHRDL2). Description: compounds binding chordin-like 2 – biochemical, small-molecule microarray, 635 nm fluorescence, primary screen (AID 1126).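 Note: printed compound slides probed with Chrdl2 protein at 4 µg/mL for 1 h at 4 C; score merges 667 nm emission intensity with signal to noise over three replicate slides.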 The settings on record: fluorescence 635 nm, higher = more signal.
The target in assay [8] is Concanavalin-A (Canavalia ensiformis) (UniProt P02866). The experiment in a line: compounds binding concanavalin A lectin – biochemical, small-molecule microarray, Alexa647 label, 635 nm, artefact control for SMM control protein annotation, primary screen (AID 1127).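 Note: z combines 667 nm emission intensity with signal-to-noise across three replicate slides.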 As to conditions: ConA-A647 binding fluorescence, higher = more signal.
Chain of Concanavalin-A (Canavalia ensiformis) (P02866 whole entry, looked up): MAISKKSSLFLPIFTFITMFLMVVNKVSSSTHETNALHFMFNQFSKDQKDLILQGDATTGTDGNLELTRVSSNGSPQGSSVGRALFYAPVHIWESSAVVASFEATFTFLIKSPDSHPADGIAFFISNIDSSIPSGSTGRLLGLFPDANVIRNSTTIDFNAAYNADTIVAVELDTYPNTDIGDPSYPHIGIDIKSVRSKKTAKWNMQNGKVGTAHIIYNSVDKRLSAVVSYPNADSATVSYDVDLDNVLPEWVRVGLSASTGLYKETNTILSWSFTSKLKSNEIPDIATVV

SMILES strings stand for the structures. Active and inactive are the calls of the source.

Chain of Albumin (Bos taurus) (P02769 whole entry, looked up): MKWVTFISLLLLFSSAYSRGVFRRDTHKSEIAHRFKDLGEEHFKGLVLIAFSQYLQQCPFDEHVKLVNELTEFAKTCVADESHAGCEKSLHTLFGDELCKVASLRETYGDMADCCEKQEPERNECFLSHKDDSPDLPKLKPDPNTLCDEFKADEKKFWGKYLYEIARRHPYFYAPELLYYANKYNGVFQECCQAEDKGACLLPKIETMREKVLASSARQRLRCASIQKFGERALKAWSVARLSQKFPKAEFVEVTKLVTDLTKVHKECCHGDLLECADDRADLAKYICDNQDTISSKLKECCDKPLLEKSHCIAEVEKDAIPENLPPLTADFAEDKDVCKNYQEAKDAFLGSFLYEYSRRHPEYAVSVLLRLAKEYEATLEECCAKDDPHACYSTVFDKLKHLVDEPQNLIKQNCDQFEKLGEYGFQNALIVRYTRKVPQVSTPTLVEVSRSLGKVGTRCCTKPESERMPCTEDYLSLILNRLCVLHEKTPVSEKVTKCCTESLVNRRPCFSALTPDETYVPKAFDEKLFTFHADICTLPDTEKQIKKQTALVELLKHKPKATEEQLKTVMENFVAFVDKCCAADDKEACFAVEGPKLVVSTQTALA

As for `CN1C(=O)C2C=CC(C(O)c3cc(C(F)(F)F)cc(C(F)(F)F)c3)N(Nc3ccccc3)C2C1=O` (stereo not given), the composite z-score with Albumin (Bos taurus) is 0.969; in assay [2], -0.149; in assay [3], -0.147; in assay [4], 0.831; in assay [5], 2.96; in assay [6], -0.23. The composite z-score in the assay with Sam68 (KHDRBS1) was 0.891; in assay [7], -0.616; in [8], -0.0932. Besides, the composite Z-score in assay [1] is 0.309 (inactive).
`C=C[C@@H](C)[C@H](O)c1ccc(OCCO)cc1`: the composite z-score in the assay with Albumin (Bos taurus) is 0.189; in assay [2], -0.529; in assay [3], -0.206; in assay [4], 0.799; in assay [5], 0.28; in assay [6], -0.343. Moreover, the composite z-score with Sam68 (KHDRBS1) is -0.885; in [7], -0.49; in [8], -1.01. Besides, the composite Z-score in assay [1] is 0.0275 (inactive).
With `C=CCOC(=O)[C@H]1[C@@H]2C(=O)O[C@@H](c3ccccc3)[C@@H](c3ccccc3)N2[C@@H](c2ccc(OCCOC(=O)[C@H]3C[C@H]4C(=O)N[C@@H](CCCCNC(C)=O)C(=O)N4[C@H]3c3cccc(OCCO)c3)cc2)[C@]12C(=O)Nc1ccc(I)cc12`, the composite z-score is -0.371 in the assay with Albumin (Bos taurus); -0.366 in [2]; -0.354 in [3]; 0.605 in assay [4]; 1.47 in assay [5]; 0.353 in [6]. The composite z-score with Sam68 (KHDRBS1) came out at 1.25; in assay [7], 0.736; in assay [8], 1.12. In addition, in assay [1], the composite Z-score was 1.97 (inactive).
In the case of `[N-]=[N+]=Nc1ccccc1C[C@@]1(C(=O)O)N=C(c2ccc(OCCCO)cc2)O[C@@H]1c1ccccc1N=[N+]=[N-]`, the composite z-score was determined as 0.612 in the assay with Albumin (Bos taurus); 0.126 in assay [2]; 0.13 in [3]; 0.457 in assay [4]; 2.49 in assay [5]; 1.66 in [6]. Besides, the values for the composite z-score (with Sam68 (KHDRBS1); in assay [7]; in assay [8]) were 1.3, -0.91 and 1.15, respectively. Besides, in [1], the composite Z-score is 0.95 (inactive).
For the compound `CO[C@H]1O[C@H](CO)[C@@H](OC(=O)c2ccc(Br)cc2)[C@@H]2OC(=O)[C@H](Cc3ccccc3)C/C=C/C[C@@H](Cc3ccccc3)C(=O)O[C@@H]12`, the composite z-score is 0.776 with Albumin (Bos taurus); 0.0971 in assay [2]; -0.15 in assay [3]; 0.704 in assay [4]; 0.186 in [5]; 1.07 in assay [6]. Moreover, the composite z-score was -0.148 in the assay on Sam68 (KHDRBS1), 0.136 in assay [7] and 0.599 in assay [8]. Besides, the composite Z-score in assay [1] was 0.726 (inactive).
Take `C=C(C(=O)CC[C@H](OC(=O)c1ccccc1-c1ccccc1C(=O)O)c1ccccc1OCCO)C(C)C`: the composite z-score with Albumin (Bos taurus) was 0.0198; in [2], -0.0035; in assay [3], -0.176; in assay [4], 0.52; in assay [5], 0.559; in assay [6], -0.0566. Also, the composite z-score was 0.974 in the assay with Sam68 (KHDRBS1), 0.0958 in [7] and -0.138 in [8]. Further, the composite Z-score in assay [1] is 0.292 (inactive).
For `COC(=O)[C@@]1(Cc2ccc(F)cc2)[C@H]2c3cc(C(=O)N(C)C)n(Cc4c(CO)[nH]cc(C)c4=O)c3C[C@H]2CN1C(=O)c1ccccc1`, the composite z-score with Albumin (Bos taurus) is 0.569; in assay [2], 0.26; in assay [3], 0.224; in [4], 0.866; in assay [5] it was 0.816; in assay [6], 1.41. Besides, the composite z-score is -0.279 in the assay on Sam68 (KHDRBS1), 0.146 in assay [7] and -0.189 in assay [8]. Moreover, the composite Z-score in assay [1] is 0.266 (inactive).
As to `CCOC(=O)C[C@H]1[C@H](OC(=O)c2ccc(C(=O)c3ccccc3)cc2)[C@@H](NC(=O)CC(C)C)c2cc(OCCCO)ccc2N1C(=O)Cc1ccc(OC)cc1`, the composite z-score in the assay with Albumin (Bos taurus) is 0.793; in assay [2] it was -0.0377; in [3] it was 0.075; in assay [4], 0.139; in assay [5], 1.26; in [6] it was 0.563. The values for the composite z-score (in the assay on Sam68 (KHDRBS1); in [7]; in [8]) were 0.698, -0.612 and 0.142, respectively. Further, the composite Z-score in assay [1] was -0.0147 (inactive).
Take `Cc1ccccc1C(O)C1C=CC2C(=O)NC(=O)C2N1Nc1ccc(Cl)cc1Cl` (stereo not given): the composite z-score was 0.709 with Albumin (Bos taurus); -0.0653 in [2]; -0.0453 in assay [3]; 0.558 in assay [4]; 2.4 in assay [5]; 1.1 in assay [6]. Further, the composite z-score with Sam68 (KHDRBS1) was 0.965; in assay [7], 0.291; in assay [8], 0.814. Also, the composite Z-score in assay [1] was 1.42 (inactive).
For `COc1cc(NN2C(C(O)c3cc(OC)c(OC)c(OC)c3)C=CC3C(=O)N(c4ccccc4)C(=O)C32)cc(OC)c1OC` (stereo not given), the composite z-score with Albumin (Bos taurus) was 1.06; in [2], 0.612; in assay [3], 0.044; in assay [4], 0.722; in [5], 2.19; in assay [6], 0.289. The composite z-score came to 1.32 in the assay on Sam68 (KHDRBS1), 0.476 in [7] and 1.2 in assay [8]. Further, the composite Z-score in assay [1] is 0.573 (inactive).
Turning to `Cc1ccc(N2C(=O)c3ccccc3[C@](C)(C(=O)NCc3ccccc3)[C@@H]2c2ccc(CO)cc2)nc1`, the composite z-score was -0.377 in the assay with Albumin (Bos taurus); 0.0311 in assay [2]; 0.0611 in assay [3]; 0.764 in assay [4]; 0.688 in [5]; 0.656 in [6]. The composite z-score was -0.316 in the assay on Sam68 (KHDRBS1), 0.408 in assay [7] and 0.0943 in [8]. The composite Z-score in [1] is -0.446 (inactive).
With `CC1CC/C=C\[C@H]2OC34C=CCN(CCN5CCOCC5)C(=O)[C@H]3N(C(C)CO)C(=O)[C@@H]4C2C(=O)O1` (stereo not given in full), the composite z-score was -0.712 with Albumin (Bos taurus); -0.129 in assay [2]; -0.0741 in [3]; 0.738 in [4]; 1.57 in assay [5]; -0.221 in [6]. Further, the figures for the composite z-score (in the assay with Sam68 (KHDRBS1); in assay [7]; in assay [8]) were 0.19, -0.231 and -0.371, respectively. The composite Z-score in assay [1] was 0.117 (inactive).
On to `[N-]=[N+]=NCc1ccccc1C[C@]1(C(=O)N2CCOCC2)COC(c2ccc(OCCCO)cc2)=N1`, for which the composite z-score in the assay with Albumin (Bos taurus) turned out to be 0.754; in assay [2], 0.139; in [3], 0.126; in [4] it was 0.71; in assay [5], 0.969; in [6], 0.262. For the same compound, the composite z-score with Sam68 (KHDRBS1) was 1.22; in [7] it was -0.202; in assay [8], 0.468. Besides, in assay [1], the composite Z-score is -0.592 (inactive).
With `CC(C)OC(=O)CC(=O)CC(O)c1ccc([N+](=O)[O-])cc1` (stereo not given), the composite z-score in the assay with Albumin (Bos taurus) was 0.169; in assay [2] it was -0.0413; in [3], 0.0215; in assay [4], 0.152; in [5], 0.666; in assay [6], 0.447. Also, the figures for the composite z-score (with Sam68 (KHDRBS1); in [7]; in assay [8]) were 0.543, -1.23 and -0.122, respectively. Also, the composite Z-score in assay [1] is -0.314 (inactive).
On to `C=C[C@@H](OC)[C@H](OC(=O)Nc1ccc(SC)cc1)c1ccc(OCCO)cc1`, for which the composite z-score in the assay with Albumin (Bos taurus) was 0.687; in [2] it was 0.23; in [3], -0.101; in assay [4], 0.361; in assay [5] it was 1.89; in [6], 0.35. In addition, the composite z-score in the assay on Sam68 (KHDRBS1) is 1.34; in [7], 0.207; in assay [8], 0.89. Also, the composite Z-score in assay [1] is 0.0939 (inactive).
Turning to `CN(C)CCCCNC(=O)[C@H]1C[C@H]2C(=O)N[C@@H](CCCC[N+](C)(C)C)C(=O)N2[C@H]1c1ccc(O)cc1`, the composite z-score with Albumin (Bos taurus) was -0.165; in assay [2] it was -0.208; in assay [3], 0.2; in assay [4] it was 0.716; in assay [5] it was -0.287; in assay [6], 0.106. The composite z-score with Sam68 (KHDRBS1) is -0.863; in assay [7], -0.187; in assay [8], 0.343. Also, the composite Z-score in assay [1] is 0.261 (inactive).
